In all, about 360,000 compounds went through this assay and about 2,700 (0.75%) were called active. The full list was thinned out, with actives kept by preference. A number with no mark means an inactive call. Cut-off read from the data, not from the text of the source: active = inhibition above about 4.5%; inactive = the rest.
What follows are compounds tested on Methionine sulfoxide reductase A (Bos taurus) (assay: inhibition of methionine sulfoxide reductase A – biochemical, absorbance, bovine, HTS, primary screen (AID 651718;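 note: 0% = vehicle wells with enzyme and 100% = reference inhibitor wells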)). Conditions: purified bovine MsrA, absorbance read-out; at 15.5 µM; active compounds read high.

Row | Compound | inhibition
1 | COc1ccc(CN2CCNC(=O)C2CC(=O)N(C)Cc2ccccn2)cc1OC (configuration not stated) | -0.62%
2 | CCCc1nc(SCC(=O)N2CCCC2)c2c(=O)n(C)c(=O)n(C)c2n1 | 5.22% (active)
3 | NCCCCCC(=O)N/N=C/c1ccc2nccnc2c1 | 4.64% (active)
4 | Cc1cc(C)cc(OCC(=O)NNC(=O)c2cc3ccccc3oc2=O)c1 | 0.25%
5 | Nc1[nH]c(C(=O)c2ccc(Br)cc2)c(-c2ccc3c(c2)OCO3)c1C(=O)NCCc1c[nH]c2ccccc12 | 1.06%
6 | COCCCNC(=O)C[C@H]1C[C@@]2(C(=O)OC)C(=C[C@H](C(C)(C)C)O[C@@H]2C)N(Cc2ccc3c(c2)OCO3)C1=O | -0.56%
7 | CN(Cc1ccccc1)C(=O)[C@@H]1CCCN1C(=O)[C@@H]1CCCN1C(=O)c1c(F)cccc1F | 1.12%
8 | N#Cc1cccc(C(=O)NCC2CCN(C(=O)C(=O)c3cc4ccccc4o3)CC2)c1 | 1.67%
9 | O=C(N/N=C/c1ccc(Br)o1)c1cncc(Br)c1 | 4.63% (active)
10 | COC(=O)N/N=C/c1ccc(-c2ccc(Cl)c(Cl)c2)o1 | 3.75%
11 | Cc1noc(C)c1COc1ccc2ccc(=O)oc2c1 | 1.22%
12 | COC(=O)C1=C(C)N(Cc2cccc(C(F)(F)F)c2)C(=NCc2cccc(C(F)(F)F)c2)NC1c1ccccc1C(F)(F)F (configuration not stated) | -1.33%
13 | COc1ccc(/C=N/Nc2cc(N3CCOCC3)nc(C)n2)c(OC)c1 | 5.8% (active)
14 | Cn1nc(C(=O)OCC(=O)N(Cc2ccccc2)C(C)(C)C)c2ccccc2c1=O | -1.57%
15 | CCCCC1S/C(=N/N=C/c2cccs2)NC1=O (configuration not stated) | 0.75%
16 | Cc1cc(C)c(S(=O)(=O)NCC(c2ccc3c(c2)OCO3)N2CCOCC2)c(C)c1 (configuration not stated) | -0.85%
17 | Cc1ccc(S(=O)(=O)c2c[nH]c3ccc(Cl)cc3c2=O)cc1 | -0.29%
18 | COCc1cc(N2CCN(C(=O)OC(C)(C)C)C[C@@H]2C)ccc1N1CCN(Cc2ccccc2)[C@H](C)C1 | -0.33%
19 | Cc1cccc(C)c1NC(=O)C(Cl)C(=O)c1ccccc1 (configuration not stated) | -0.19%
20 | CC(C)OCCCNC(=O)CNC(=O)c1cccs1 | 0.37%
21 | COc1ccc(/C=N/N(C)C2=NS(=O)(=O)c3ccccc32)cc1OC | 1.42%

Row | Compound | inhibition
22 | O=C(Nc1c(Cl)c(C2CC2)nn1-c1ccccc1)C(Cl)(Cl)Cl | -0.78%
23 | Cc1ccc(C)c(N2C(=O)CS/C2=N\NC(=O)c2ccccc2Cl)c1 | 0.65%
24 | O=C1C=C(c2cccc(Cl)c2O)C[C@@H](c2ccc(F)cc2)C1 | -0.68%
25 | O=c1c2ccccc2nnn1CSc1nc2sc3c(c2c(=O)n1CC1CCCO1)CCC3 (configuration not stated) | -0.37%
26 | Cc1cc(NCCc2c[nH]c3ccccc23)ccc1Oc1cccnc1 | -0.9%
27 | CC1(C)N=C(c2ccccn2)C(C)(C)N1O | 0.21%
28 | CC1CC(=NNC(=O)C2COc3ccccc3O2)CC(C)(C)C1 (configuration not stated) | -0.12%
29 | CC(=NNC(=O)c1ccc2nc[nH]c2c1)c1ccc(Br)cc1 | -0.04%
30 | CCc1ccc(Oc2coc3cc(OC(=O)c4cc5ccccc5oc4=O)ccc3c2=O)cc1 | 1.04%
31 | Fc1ccccc1/C=N/Nc1cc(N2CCCCC2)ncn1 | 1.96%
32 | Cc1c(C)n2c(SCC(=O)N3CCCC3)nnc2[nH]c1=O | -0.57%
33 | Cc1ccc(NC(=O)CC2S/C(=N/N=C3\CCCc4ccccc43)NC2=O)cc1 (configuration not stated) | -0.26%
34 | Cc1ccc(S(=O)(=O)c2c(N)n(C)c3nc4ccccc4nc23)cc1 | 4.64% (active)
35 | O=C(N/N=C/c1ccc2c(c1)OCO2)c1ccc(Cn2cc([N+](=O)[O-])cn2)o1 | 6.14% (active)
36 | COc1ccc(/C=C(/NC(=O)c2ccco2)C(=O)Nc2ccc(C(C)=O)cc2)cc1 | 6.24% (active)
37 | C=CCN1C(=O)N(Cc2ccccc2)c2ccccc2S1(=O)=O | 3.26%
38 | CC(=O)c1ccccc1OCc1ccc(C(=O)c2ccccc2)cc1 | 0.66%
39 | COc1ccc(/C=C2\N=C3CCCN3C2=O)cc1 | 4.73% (active)
40 | COC(=O)[C@H](CC(C)C)NS(=O)(=O)c1c(F)cccc1F | 1.4%
41 | Oc1oc(-c2ccccc2Br)nc1/C=N/c1ccccn1 | 2.4%
42 | Cc1cc(=O)oc2c3c(cc(OCC(=O)NCc4ccccn4)c12)OC(C)(C)CC3 | 2.4%
